# Data published in PubChem BioAssay (NCI).
# Compounds without any hit were thinned out: in the full panel of roughly 79,000, 15% have a hit. Values without a mark were called inactive. Active and inactive are the calls of the source. Rule as the data show it: active = growth inhibition above about 70%; inactive = the rest.
# Tests used:
# [1] = NCI Yeast Anticancer Drug Screen. Data for the rad52 strain (AID 147);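 also: 0% = growth of vehicle-treated control cultures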; details: S. cerevisiae rad52 mutant growth inhibition, hits give high values
# Procedure, shortened: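 Screen used a yeast mutant impaired in DNA repair. After compound exposure, growth was measured. Values reflect inhibition compared with vehicle-treated cells.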
# [2] = NCI Yeast Anticancer Drug Screen. Data for the wt1 strain (AID 149);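 also: 0% = growth of vehicle-treated wt1 cultures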; details: S. cerevisiae wt1 strain (SPY 50644) growth inhibition, hits give high values
# Procedure, shortened: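 Vehicle-normalised growth inhibition; strain wt1; compound exposure.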
# [3] = NCI Yeast Anticancer Drug Screen. Data for the rad50EPP+ strain (AID 151);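 also: 0% = growth of vehicle-treated control cultures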; details: S. cerevisiae rad50 mutant strain, hits give high values
# Procedure, shortened: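 Exposing the rad50EPP+ strain to each compound, growth was compared with vehicle-only cultures to give inhibition.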
# [4] = NCI Yeast Anticancer Drug Screen. Data for the mgt1 strain (AID 153); details: S. cerevisiae mgt1 mutant growth inhibition, hits give high values
# Procedure, shortened: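 Genetically defined yeast (mgt1) treated with compound; inhibition of growth expressed against vehicle-treated controls.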
# [5] = NCI Yeast Anticancer Drug Screen. Data for the rad50 strain (AID 155);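 also: 0% = growth of vehicle-only cultures of the same strain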; details: S. cerevisiae rad50 strain growth inhibition, hits give high values
# Procedure, shortened: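 A DNA repair-deficient yeast mutant serves as the test organism; compound-induced growth inhibition is calculated against vehicle-treated cells.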
# [6] = NCI Yeast Anticancer Drug Screen. Data for the mec2-1 strain (AID 157); details: S. cerevisiae mec2-1 strain, hits give high values
# Procedure, shortened: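 Readout is yeast growth inhibition, normalised to vehicle-treated controls, in the mec2-1 strain exposed to compound.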
# [7] = NCI Yeast Anticancer Drug Screen. Data for the rad14 strain (AID 159);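 also: 0% = growth of vehicle-treated control cultures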; details: S. cerevisiae rad14 strain growth inhibition, hits give high values
# Procedure, shortened: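 Vehicle-treated cultures served as the baseline for growth inhibition of a DNA repair-mutant yeast strain exposed to each compound.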
# [8] = NCI Yeast Anticancer Drug Screen. Data for the sgs1 mgt1 strain (AID 161);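 also: 0% = growth of cultures given vehicle only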; details: S. cerevisiae sgs1 mgt1 strain, hits give high values
# Procedure, shortened: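 Yeast cells carrying a defined DNA-repair defect were exposed to test compounds. Growth inhibition was measured relative to vehicle-treated controls.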
# [9] = NCI Yeast Anticancer Drug Screen. Data for the CLN2oe strain (AID 163);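 also: 0% = growth of vehicle-only control cultures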; details: S. cerevisiae CLN2oe strain, hits give high values
# Procedure, shortened: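 Values reflect how much compound exposure reduced yeast growth, referenced to vehicle-exposed cells. Assay organism is a strain with a defined genetic change affecting cell-cycle control.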
# [10] = NCI Yeast Anticancer Drug Screen. Data for the cln2 rad14 strain (AID 165);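 also: 0% = growth equal to vehicle treated cultures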; details: S. cerevisiae cln2 rad14 strain, hits give high values
# Procedure, shortened: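 Relative to vehicle controls, growth inhibition of compound-treated cln2 rad14 yeast was recorded.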
# [11] = NCI Yeast Anticancer Drug Screen. Data for the bub3 strain (AID 167); details: S. cerevisiae bub3 mutant strain, hits give high values
# Procedure, shortened: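 Inhibition values come from growth of compound-treated mutant yeast normalised to vehicle-treated controls.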
# [12] = NCI Yeast Anticancer Drug Screen. Data for the wt2 strain (AID 169);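 also: 0% = growth of vehicle-treated yeast cultures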; details: S. cerevisiae wt2 strain growth inhibition, hits give high values
# Procedure, shortened: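 Values express reduction in yeast growth under compound treatment, referenced to vehicle-treated cells.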
# [13] = NCI Yeast Anticancer Drug Screen. Data for the mlh1 strain (AID 171);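 also: 0% = growth of vehicle-treated control cultures of the same strain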; details: S. cerevisiae mlh1 strain growth inhibition, hits give high values
# Procedure, shortened: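 Steps: expose the defined-mutant yeast strain to compound; expose a parallel culture to vehicle; measure growth; express compound effect as inhibition relative to the vehicle culture.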
# [14] = NCI Yeast Anticancer Drug Screen. Data for the sgs1 strain (AID 173);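 also: 0% = growth of vehicle-only control cultures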; details: S. cerevisiae sgs1 mutant, hits give high values
# Procedure, shortened: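 Treat defined-mutant yeast with compound; measure growth; calculate inhibition relative to vehicle-treated cells.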
# [15] = NCI Yeast Anticancer Drug Screen. Data for the mlh1 rad18 strain (AID 175); details: S. cerevisiae mlh1 rad18 strain growth inhibition, hits give high values
# Procedure, shortened: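 Test agents were incubated with a yeast strain of defined genotype (DNA damage repair defect). Inhibition of growth was derived by comparison with vehicle-exposed cultures.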
# [16] = NCI Yeast Anticancer Drug Screen. Data for the rad18 strain (AID 177); details: S. cerevisiae rad18 mutant growth inhibition, hits give high values
# Procedure, shortened: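 A genetically defined yeast mutant impaired in DNA damage repair was treated with test compounds, then its growth was measured against cultures receiving vehicle alone.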
# [17] = at 5.0 µM (retest, dose inferred, filed as 0.5)
# [18] = at 50.0 µM (retest, dose inferred, filed as 5.0)
smiles,measurement,setting,value
COC1/C=C\C=C(/C)C(=O)NC2=CC(=O)C(=O)C(=C2O)CC(C)CC(OC)C(O)C(C)/C=C(\C)C1OC(N)=O (stereo not drawn),growth inhibition,[1]; at 1.2 µM,24%
same,growth inhibition,[1]; at 3.7 µM,32%
same,growth inhibition,[1]; at 11.0 µM,94% (active)
same,growth inhibition,[1]; at 33.0 µM,98% (active)
same,growth inhibition,[1]; at 100.0 µM,97% (active)
same,growth inhibition,[2]; at 1.2 µM,10%
same,growth inhibition,[2]; at 3.7 µM,-17%
same,growth inhibition,[2]; at 11.0 µM,86% (active)
same,growth inhibition,[2]; at 33.0 µM,95% (active)
same,growth inhibition,[2]; at 100.0 µM,94% (active)
same,growth inhibition,[3]; at 1.2 µM,15%
same,growth inhibition,[3]; at 3.7 µM,2%
same,growth inhibition,[3]; at 11.0 µM,3%
same,growth inhibition,[3]; at 33.0 µM,7%
same,growth inhibition,[3]; at 100.0 µM,46%
same,growth inhibition,[4]; at 1.2 µM,-10%
same,growth inhibition,[4]; at 3.7 µM,28%
same,growth inhibition,[4]; at 11.0 µM,90% (active)
same,growth inhibition,[4]; at 33.0 µM,96% (active)
same,growth inhibition,[4]; at 100.0 µM,95% (active)
same,growth inhibition,[5]; at 1.2 µM,17%
same,growth inhibition,[5]; at 3.7 µM,40%
same,growth inhibition,[5]; [17],-17%
same,growth inhibition,[5]; at 11.0 µM,94% (active)
same,growth inhibition,[5]; at 33.0 µM,96% (active)
same,growth inhibition,[5]; [18],94% (active)
same,growth inhibition,[5]; at 50.0 µM,87.5% (active)
same,growth inhibition,[5]; at 100.0 µM,95% (active)
same,growth inhibition,[6]; at 1.2 µM,-12%
same,growth inhibition,[6]; at 3.7 µM,50%
same,growth inhibition,[6]; [17],56%
same,growth inhibition,[6]; at 11.0 µM,94% (active)
same,growth inhibition,[6]; at 33.0 µM,96% (active)
same,growth inhibition,[6]; [18],97% (active)
same,growth inhibition,[6]; at 50.0 µM,89.8% (active)
same,growth inhibition,[6]; at 100.0 µM,95% (active)
same,growth inhibition,[7]; at 1.2 µM,-13%
same,growth inhibition,[7]; at 3.7 µM,-10%
same,growth inhibition,[7]; at 11.0 µM,91% (active)
same,growth inhibition,[7]; at 33.0 µM,95% (active)
same,growth inhibition,[7]; at 100.0 µM,95% (active)
same,growth inhibition,[8]; [17],13%
same,growth inhibition,[8]; [18],95% (active)
same,growth inhibition,[8]; at 50.0 µM,89.8% (active)
same,growth inhibition,[9]; at 1.2 µM,-32%
same,growth inhibition,[9]; at 3.7 µM,34%
same,growth inhibition,[9]; at 11.0 µM,94% (active)
same,growth inhibition,[9]; at 33.0 µM,95% (active)
same,growth inhibition,[9]; at 100.0 µM,94% (active)
same,growth inhibition,[10]; [17],45%
same,growth inhibition,[10]; [18],96% (active)
same,growth inhibition,[10]; at 50.0 µM,77.8% (active)
same,growth inhibition,[11]; at 1.2 µM,-6%
same,growth inhibition,[11]; at 3.7 µM,51%
same,growth inhibition,[11]; [17],67%
same,growth inhibition,[11]; at 11.0 µM,93% (active)
same,growth inhibition,[11]; at 33.0 µM,96% (active)
same,growth inhibition,[11]; [18],97% (active)
same,growth inhibition,[11]; at 50.0 µM,86.2% (active)
same,growth inhibition,[11]; at 100.0 µM,95% (active)
same,growth inhibition,[12]; at 1.2 µM,6%
same,growth inhibition,[12]; at 3.7 µM,7%
same,growth inhibition,[12]; at 11.0 µM,89% (active)
same,growth inhibition,[12]; at 33.0 µM,96% (active)
same,growth inhibition,[12]; at 100.0 µM,96% (active)
same,growth inhibition,[13]; at 1.2 µM,-5%
same,growth inhibition,[13]; at 3.7 µM,11%
same,growth inhibition,[13]; at 11.0 µM,89% (active)
same,growth inhibition,[13]; at 33.0 µM,94% (active)
same,growth inhibition,[13]; at 100.0 µM,94% (active)
same,growth inhibition,[14]; at 1.2 µM,28%
same,growth inhibition,[14]; at 3.7 µM,36%
same,growth inhibition,[14]; at 11.0 µM,91% (active)
same,growth inhibition,[14]; at 33.0 µM,96% (active)
same,growth inhibition,[14]; at 100.0 µM,95% (active)
same,growth inhibition,[15]; [17],33%
same,growth inhibition,[15]; [18],92% (active)
same,growth inhibition,[15]; at 50.0 µM,83.2% (active)
same,growth inhibition,[16]; at 1.2 µM,12%
same,growth inhibition,[16]; at 3.7 µM,3%
same,growth inhibition,[16]; at 11.0 µM,91% (active)
same,growth inhibition,[16]; at 33.0 µM,96% (active)
same,growth inhibition,[16]; at 100.0 µM,95% (active)
